Data as given in PubChem BioAssay (NCI).
Compounds without any hit were thinned out: in the full panel of roughly 83,000, 20% have a hit.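 Values shown are percent growth following 48 h exposure of cells in 96-well plates to a single concentration of compound; below 10 was considered active.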 Unmarked numbers belong to inactive results. Activity calls are given as the source filed them.

Columns and labels:
Assay in all cases: NCI-60 one-dose screen, 48 h (100 = growth as untreated, 0 = no growth, -100 = all killed)
Conditions in all cases: 10 µM unless noted
NCI-H23 lung = system: NCI-H23 lung
NCI-H226 lung = system: NCI-H226 lung
NCI-H322M lung = system: NCI-H322M lung
HOP-62 NSCLC = system: HOP-62 NSCLC
NCI-H460 lung = system: NCI-H460 lung
NCI-H522 lung = system: NCI-H522 lung
A549/ATCC NSCLC = system: A549/ATCC NSCLC
786-0 renal = system: 786-0 renal
COLO 205 colon = system: COLO 205 colon
DU-145 prostate = system: DU-145 prostate
K-562 leukemia = system: K-562 leukemia
MALME-3M melanoma = system: MALME-3M melanoma
MDA-MB-231 breast = system: MDA-MB-231 breast
RXF 393 renal = system: RXF 393 renal
SF-268 CNS = system: SF-268 CNS
SF-295 CNS = system: SF-295 CNS
SF-539 CNS = system: SF-539 CNS
UACC-257 melanoma = system: UACC-257 melanoma
M14 melanoma = system: M14 melanoma

Structure (SMILES)	growth (NCI-H23 lung)	growth (NCI-H226 lung)	growth (NCI-H322M lung)	growth (HOP-62 NSCLC)	growth (NCI-H460 lung)	growth (NCI-H522 lung)	growth (A549/ATCC NSCLC)	growth (786-0 renal)	growth (COLO 205 colon)	growth (DU-145 prostate)	growth (K-562 leukemia)	growth (MALME-3M melanoma)	growth (MDA-MB-231 breast)	growth (RXF 393 renal)	growth (SF-268 CNS)	growth (SF-295 CNS)	growth (SF-539 CNS)	growth (UACC-257 melanoma)	growth (M14 melanoma)
CCOC(=O)Cc1cc(Br)c(OCc2ccccc2)c(Br)c1	94.1%	88.4%	102%	96.4%	114%	80.3%	104%	92.8%	127%	115%	86%	106%	89.1%	96.4%	106%	92.3%	106%	99.6%	99.6%
N/N=C(\C(=N\N)c1ccccc1)c1ccccc1	98.8%	88.2%	94.6%	91.7%	108%	86.6%	101%	97.6%	108%	113%	111%	88%	111%	118%	103%	105%	103%	107%	96.6%
Nc1nc(N)c2cc(NCc3ccc(Cl)c(Cl)c3)ccc2n1	-88% (active)	-74.8% (active)	-79% (active)	-85.6% (active)	-75.7% (active)	-69.8% (active)	-90.2% (active)	-89.7% (active)	-90.7% (active)	-94.8% (active)	-62.2% (active)	-64.9% (active)	-86.8% (active)	-82.7% (active)	-83.2% (active)	-80.5% (active)	-89.9% (active)	-83% (active)	-84% (active)
CN(C)CCNC(=O)n1cc(-c2ccncc2)c(-c2cc(O)cc(Cl)c2)n1	108%	102%	128%	98.2%	93.5%	115%	107%	81.4%	88.6%	102%	74.8%	6.11% (active)	88.6%	84.4%	96.8%	117%	82.5%	40.6%	27.6%
COc1ccc(CNc2c3ccccc3nc3ccccc23)cc1F	27%	43%	31.6%	44.5%	6.34% (active)	36.2%	22.8%	26%	8.7% (active)	27.2%	4.81% (active)	23.6%	29.2%	11.1%	49.1%	20.1%	18.2%	37.8%	19.9%
Cc1csc(N/N=C/c2ccncc2)n1	100%	95.9%	109%	99.1%	101%	72.9%	68.8%	88.4%	107%	108%	94.1%	117%	102%	99.5%	114%	108%	106%	78.1%	100%
Cc1ccccc1NC(=O)c1sc2nc3c(cc2c1N)C(=O)CCC3	50.6%	65.8%	71.4%	38.2%	15.3%	12.5%	37.6%	51.6%	6.12% (active)	18.3%	22.1%	66.5%	61.6%	-10.4% (active)	65.4%	57.2%	27.6%	61%	41.5%
CCN(CC)CCCC(C)Nc1c(-c2ccccc2)cnc2cc(Cl)ccc12 (stereo unspecified)	73.2%	115%	97.4%	101%	76.4%	50.1%	57.1%	52%	85.3%	87.5%	13.3%	-6.83% (active)	63.1%	63.4%	77.7%	86.5%	83.2%	-26.6% (active)	-95.7% (active)
O=C(CSc1nc2c(n1Nc1ccccc1)-c1ccccc1SC2)Nc1nccs1	91.2%	93.6%	99.7%	101%	99.4%	95.2%	96.6%	96.8%	121%	105%	84.8%	101%	88.7%	102%	96.2%	122%	97.2%	108%	102%
Nc1ncnc2c1N=C(c1ccc3c(c1)OCO3)CC(c1ccc(Cl)cc1)N2 (stereo unspecified)	81.8%	73.3%	71.2%	44.1%	83.3%	84.3%	79.6%	74.3%	68.1%	92%	83.8%	77.2%	72.3%	55.1%	77.3%	93.4%	80.2%	96.2%	96%
O=C(/C=C/c1ccco1)c1ccccc1O	93.5%	99.6%	105%	109%	108%	88.3%	101%	96.8%	119%	108%	117%	121%	111%	92.4%	99.4%	110%	98.2%	112%	105%
c1cn2cc(-c3ccc4ncn(C5CCCCC5)c4c3)nc(-c3ccc4c(c3)ncn4C3CCCCC3)c2n1	-41.5% (active)	-56.4% (active)	1.23% (active)	-55.4% (active)	-48.5% (active)	-52.6% (active)	-44.9% (active)	-47.1% (active)	-64.4% (active)	-59.1% (active)	-4.74% (active)	-14.3% (active)	-68.7% (active)	-89.1% (active)	-67% (active)	-86.5% (active)	-82.1% (active)	-71.5% (active)	-50.8% (active)
CCN(CC)c1ccc(/C=N/N=C(N)N)cc1	65.7%	84.5%	87.7%	54.8%	23.3%	27.1%	44.6%	72.4%	30.2%	55.5%	26.3%	58.9%	66%	68%	45.7%	27.8%	51.8%	47.9%	42.4%
C=C1C[C@@]2(C)C(CC[C@]3(C)C2CC=C2C4CC(C)(C)C[C@@H](OC(=O)/C(C)=C\C)[C@]4(C(=O)O)CC[C@]23C)C(C)(C)C1=O (stereo partly specified)	-45.6% (active)	-72.8% (active)	46.7%	25.9%	-37.2% (active)	-6.98% (active)	-2.25% (active)	-77.9% (active)	-11.2% (active)	10.3%	1.39% (active)	36.5%	22.7%	-75.6% (active)	50.4%	59.8%	-19.8% (active)	17.1%	-14.2% (active)
